# Screens: PubChem BioAssay, National Center for Advancing Translational Sciences (NCATS)
# mIDH1 inhibitor = human IDH1 R132H inhibition | IDH1-R132H enzyme, NADPH consumption, diaphorase/resazurin fluorescence | O75874 | Potency, µM (top dose mostly 76.6 µM), inactives show at the top dose activity change, negative = inhibition, actives largely listed as inhibitors | 390,000 compounds, 0.093% hits; also: potency is read from the fitted curve at half-maximal effect; nearly all actives have a fitted effect of over 65% in size
# Target sequence (O75874 whole entry R132H, stated change not applied): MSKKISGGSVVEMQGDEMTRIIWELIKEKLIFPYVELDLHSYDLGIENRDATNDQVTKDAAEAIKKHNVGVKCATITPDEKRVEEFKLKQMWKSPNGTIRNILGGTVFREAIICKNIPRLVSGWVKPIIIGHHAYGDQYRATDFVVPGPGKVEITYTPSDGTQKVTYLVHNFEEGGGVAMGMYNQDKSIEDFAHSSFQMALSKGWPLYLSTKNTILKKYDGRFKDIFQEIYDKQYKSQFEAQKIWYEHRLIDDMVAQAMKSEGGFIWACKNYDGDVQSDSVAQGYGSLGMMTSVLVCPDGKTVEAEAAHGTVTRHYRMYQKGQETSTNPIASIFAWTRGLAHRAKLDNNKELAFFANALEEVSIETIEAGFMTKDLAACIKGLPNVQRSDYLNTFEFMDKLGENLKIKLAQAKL
#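 IDH1-R132H (0.5 ug/mL) preincubated 30 min with compound, then NADPH (0.016 mM) and alpha-KG (2 mM) added; 80 min at RT, pH 7.5. Remaining NADPH coupled via diaphorase/resazurin to fluorescence (540/590 nm); concentration-response curves normalized to no-enzyme control.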
# GLS inh = glutaminase GLS (human) inhibition | O94925 | GLS enzymatic activity, qHTS titration | Potency, µM (doses to about 45.5 µM), without a hit: top-dose activity change, negative = inhibition, actives largely listed as inhibitors | 410,000 compounds, 0.21% hits; also: potency is read from the fitted curve at half-maximal effect
#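 Read-out is an Amplex red fluorescence increase coupled through glutamate oxidase and HRP, measured before and after 30 min room-temperature incubation. hKGA is in 45 mM KH2PO4 (pH 8.2) with 0.02% Tween-20; glutamine added as 1mM solution.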
# rTrxR1 inhibitor = blocks rat thioredoxin reductase 1; O89049; 390,000 compounds, 1% hits; recombinant rTrxR1, NADPH fluorescence consumption, selenite substrate; Potency, µM (titrated, usually from 114 µM), without a hit: top-dose activity change, negative = inhibition, usual class: inhibitors; also: potency is read from the fitted curve at half-maximal effect; nearly all actives have a fitted effect of over 65% in size
#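 Rat TrxR1 (90 nM in the dispensed reagent) was pre-reduced with 400 uM NADPH for 5 min at room temperature, then incubated with compound for 15 min. After 400 uM selenite was added, NADPH fluorescence (Ex 340/Em 450 nm) was followed for 8 min.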
# PKM2 act = increases activity of human pyruvate kinase M2; P14618; purified PKM2, Kinase-Glo ATP luminescence, activation; response scale: 0% is enzyme alone, no compound; Potency, µM (highest dose often 57.5 µM), inactives show top-dose activation, most hits filed as activators; 260,000 compounds, 0.34% hits; also: potency is read from the fitted curve at half-maximal effect; nearly all actives have a fitted effect of over 55% in size
#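 Kinase-Glo luminescence reports ATP generated from ADP (0.1 mM) and PEP (0.5 mM) by purified hPK-M2 after 1 h at room temperature, pH 7.2 imidazole buffer; intermediate enzyme activity allows detecting inhibitors and activators.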
# TrxR1 substrate = is turned over as a substrate by rat TrxR1. purified TrxR1 substrate turnover, NADPH consumption readout. 390,000 compounds, 0.01% hits. Potency, µM (highest dose often 114 µM), for the others: at the highest dose activity change, negative = substrate turnover. O89049; also: potency is read from the fitted curve at half-maximal effect; nearly all actives have a fitted effect of over 50% in size
#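 Rat TrxR1, dispensed at 90 nM, was prereduced with 400 uM NADPH (final) for 5 min at ~22 deg C, then incubated with compound 15 min before 400 uM selenite. A first-read NADPH fluorescence drop versus no-compound background flagged substrates.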
# LDHA inh = inhibitors of human lactate dehydrogenase A; P00338; purified LDHA, NADH/diaphorase-resazurin fluorescence; active compounds read low; activity change, % (values are at about 110 or 230 µM); 480,000 compounds, 0.15% hits; in the data active = activity change below about -30%; inconclusive = mostly about -25% to -30%;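 also: plate controls were DMSO wells for no effect and wells without enzyme for full effect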
#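 Resorufin fluorescence (ex540/em590), read at 0 and 20 min after diaphorase/resazurin addition, reports the NADH left after a 5 min room-temperature reaction of 2 nM human LDH5 with 0.06 mM NADH and 0.2 mM pyruvate.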
# The depositor's hits bear a star; u = inconclusive; x = no result shown; [ ] = another dose, or the depositor's remark. Hits are enriched below; roughly 1.4% of the tested compounds scored in any of these assays. Unless noted, calls follow the shape of the dose curve; as a rule, active = well fitted curve in the direction sought with a large enough effect; inconclusive = small, poorly fitted or top-dose-only effect, or another doubt; inactive = no such curve, though single readings can be large; an effect the other way counts as inactive or inconclusive. Unless noted, % is scaled to controls: 0 for no effect and ±100 for the full control effect.
SMILES,mIDH1 inhibitor,GLS inh,rTrxR1 inhibitor,PKM2 act,TrxR1 substrate,LDHA inh
O=S1(=O)CCN(Cc2ccccc2C(F)(F)F)CC1,4.3%,2.1%,17.2%,-3.7%,6.1%,-2.3
O=C(O)c1ccccc1/C=N/NC(=O)c1cc(-c2ccco2)nc2ccccc12,8.2%,1.2%,u,25.1µM*,103.6%,9.9
Cc1ccc(CN(C)C(=O)c2ccccc2Oc2ccccc2)o1,6.0%,-1.4%,11.2µM*,28.2µM*,6.8%,-1.6
Cc1cccn2c(=O)cc(CSc3ccccc3NC(=O)c3ccccc3Cl)nc12,x,x,x,x,x,-32.3*
Cc1ccc(C)c(C(=O)C(C)Oc2ccc(C#N)cc2)c1 (stereo not given),x,x,x,x,x,11.3
COc1ccc(C(=O)CN2CCN(c3ccc(Cl)cc3)CC2)cc1OC,-1.2%,20.0%,-16.9%,x,7.4%,-3.0
C/C=C/C(=O)N1CC2(CC(c3cccc(NC(=O)CCCCC)c3)=NO2)C[C@H]1C(N)=O (stereo not given in full),x,x,x,-0.4%,x,x
O=C(/C=C/c1ccco1)NCCCN1CCOCC1,0.8%,5.3%,6.6%[57.1 µM],-3.4%,10.2%[57.1 µM],-6.8
CC(=O)c1ccc(NC(=O)c2noc3c2CCC3)cc1,0.0%,-18.8%,50.1µM*,-0.3%,-10.1%,-14.0
CC1CCc2noc(NC(=O)COc3ccc(C(C)C)cc3)c2C1 (stereo not given),x,x,x,x,x,9.6
Cc1ccccc1CN1CCN(Cc2ccccc2C(F)(F)F)CC1,10.3%,4.7%,5.3%,-1.5%,3.5%,-38.6*
Cc1cc2cc(CNC(=O)c3ccc(Br)o3)ccc2n1C,0.0%,0.2%,8.91µM*,10.8%,10.0%[57.1 µM],3.1
COc1ccc(NC2=C(Cl)C(=O)N(c3ccccc3)C2=O)c(OC)c1,-11.2%,8.2%,12.6µM*,-0.1%,2.3%,-5.8
Cc1ccc(NC(=O)CN(c2ccccc2F)S(=O)(=O)c2ccccc2)c(C)c1,x,x,x,x,x,2.2
O=S(=O)(c1ccc2c(c1)OCCO2)N1CCN(c2cccc(Cl)c2)CC1,-1.2%,-16.3%,22.4%[57.1 µM],2.82µM*,-3.6%[57.1 µM],-5.1
C[C@H]1CN([C@@H](C)CO)C(=O)c2cc(Br)cnc2O[C@@H]1CN(C)C(=O)CN(C)C,1.3%,0.8%,x,x,x,-37.1*
Cn1c(=O)c2c(nc(NCCCc3ccccc3)n2Cc2cccc(Cl)c2)n(C)c1=O,x,x,x,x,x,11.5
Cn1c(SCC(=O)N/N=C/C=C/c2ccco2)nc2ccccc21,2.1%,-9.9%,44.7µM*,-7.2%,-12.8%,2.2
CCOC(=O)C1CCN(C(=O)Nc2ccc3nc(-c4ccco4)c(-c4ccco4)nc3c2)CC1,1.0%,-9.8%,3.16µM*,21.1%,31.4%,15.8
Nc1ccc(Nc2ccccc2N)cc1,13.3%,-22.0%,u,3.0%,0.5%[57.1 µM],27.4
Cc1cc(C(=O)NNS(=O)(=O)c2cc(C(=O)O)ccc2Cl)c(C)n1-c1ccccc1,1.1%,20µM*,-16.8%,x,3.5%,1.9
O=C(Nc1ccc2nc(-c3ccco3)c(-c3ccco3)nc2c1)N1CCCCCC1,1.8%,u,1.78µM*,7.6%,34.0%,15.9
Nc1ccc([N+](=O)[O-])cc1NS(=O)(=O)c1ccc2ccccc2c1,x,x,x,x,x,6.4
CC(=O)c1ccc(NC(=O)c2ccc(C)cc2Cl)cc1,x,x,x,x,x,5.5
COc1ccc(-c2oc(=O)c3cc(OC)c(OC)cc3c2-c2ccc3c(c2)OCO3)cc1,20.6%,0.0%,38.1%,x,10.9%[57.1 µM],-7.1
Cc1cc(C)c(NC(=O)c2cc(C)nc3ccccc23)c(C)c1,x,x,x,x,x,-1.0
Cn1nc(C(=O)OCc2ccc(C(C)(C)C)cc2)c2ccccc2c1=O,x,x,x,x,x,4.7
CCNC(=S)N/N=C/c1ccccc1F,x,x,x,x,x,-2.4
Cc1ccc(NC(=O)c2noc3c2CCC3)cc1C,10.9%,202.3%,50.1µM*,0.7%,13.0%,-0.2
O=C(/C=C/c1ccccc1Cl)Nc1ccc2c(c1)C(=O)NC2=O,-4.9%,-14.8%,24.5%,10.9%,26.8%,-46.3*
